# In PubChem BioAssay (NCATS):
# Results filed as inconclusive are left out. Where a call stands in place of a potency, no number is given. The source made the active and inactive calls. Unless noted, calls follow the shape of the dose curve; as a rule, active = well fitted curve in the direction sought with a large enough effect; inconclusive = small, poorly fitted or top-dose-only effect, or another doubt; inactive = no such curve, though single readings can be large; an effect the other way counts as inactive or inconclusive.
# Legend:
# [1] = HPAF-II Cancer Cell Toxicity qHTS against the NCATS CANVASS Library (AID 1347346); also: nearly all actives have a fitted effect of over 55% in size; also: potency is read from the fitted curve at half-maximal effect
# How it was run: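 Luminescence from CellTiter-Glo, added after 72 h compound exposure and a 15 min room-temperature incubation, served as the viability readout. HPAF-II cells (1000/well) received an 11-point concentration series.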
# [2] = U-118MG Cancer Cell Toxicity qHTS against the NCATS CANVASS Library (AID 1347351); also: potency is read from the fitted curve at half-maximal effect
# How it was run: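 Toxicity is measured over 72 h of compound exposure at 37 degrees C under 5% CO2. Each well holds 1000 cells, pre-incubated for 4 hours before dosing across an 11-point range. CellTiter-Glo luminescence gives viability.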
# [3] = A2780 Cisplatin Sensitive Ovarian Cancer Cell Toxicity qHTS against the NCATS CANVASS Library (AID 1347353); also: potency is read from the fitted curve at half-maximal effect; nearly all actives have a fitted effect of over 60% in size
# How it was run: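 Luminescent ATP content (ATPLite, 10 min at room temperature) served as the read-out after cells had been exposed to compounds for 72 hours at 37 °C. Dosing followed an 11-point concentration series.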
# [4] = HEK-293 Cancer Cell Toxicity qHTS against the NCATS CANVASS Library (AID 1347355); also: nearly all actives have a fitted effect of over 65% in size; also: potency is read from the fitted curve at half-maximal effect
# How it was run: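 Luminescent ATP read-out (CellTiter-Glo, 15min at room temperature) measures survival after cells face an 11-point compound series for 72 hours at 37 degrees C/5% CO2.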
# [5] = HEK293 24hr Apoptosis Induction qHTS against the NCATS CANVASS Library (AID 1347359)
# How it was run: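 Caspase-3/7 activation measured as luminescence from the DEVD-based Caspase-Glo reagent, 15 min at room temperature, following 24-hour compound treatment of HEK293 cells.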
# [6] = tested on: NAD(P)H diaphorase (Clostridium kluyveri); test: Diaphorse counterscreen qHTS: Assay Interference Panel against the NCATS CANVASS Library (AID 1347362)
# How it was run: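 Counterscreen for coupling-enzyme interference: resorufin fluorescence from resazurin/NADH turnover, read after 5 min at room temperature. Compounds were tested over an 11-point series after 15 min dark preincubation with diaphorase in PBS-Tween.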
# [7] = SDT Cancer Cell Toxicity qHTS against the NCATS CANVASS Library (AID 1347365); also: nearly all actives have a fitted effect of over 60% in size; also: potency is read from the fitted curve at half-maximal effect
# How it was run: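 qHTS, SDT dog glioma line, 500 cells/well; cpds 11 pts; 72 hr, 37C, 5% CO2; CellTiterGlo ATP luminescence.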
# [8] = KB-3-1 Cancer Cell Toxicity qHTS against the NCATS CANVASS Library (AID 1347366); also: nearly all actives have a fitted effect of over 75% in size; also: potency is read from the fitted curve at half-maximal effect
# How it was run: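 500 KB-3-1 cells/well; compounds pin-transferred, 11-pnt series; 72 hr, 37C/5% CO2; CellTiter-Glo, 10 min RT; luminescence read-out.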
# [9] = molecular target: Nuclear receptor subfamily 1 group I member 3 (Homo sapiens) (UniProt Q14994); test: qHTS for Constitutive Androstane Receptor (CAR) Antagonist screened against the NCATS CANVASS Library (AID 1347372); also: potency is read from the fitted curve at half-maximal effect
# How it was run: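 HepG2-CYP2B6-hCAR double-stable cells plated, 4hr attach; cpd pin-transferred; CITCO 50 nM final; 24hr 37C/5% CO2; CellTiter-Fluor 1hr (fluorescence), then ONE-Glo luminescence.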
# [10] = qHTS for Hypoxia signaling pathway (HIF-1) antagonists against the NCATS CANVASS Library (AID 1347374); also: nearly all actives have a fitted effect of over 60% in size; also: potency is read from the fitted curve at half-maximal effect
# How it was run: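 HRE-bla ME-180 cells in medium with 0.5% dialyzed FBS received compounds (11-point series) plus CoCl2 (60 uM addition stock) for 17 hrs at 37C. Beta-lactamase activity read with CCF4 (405 nm ex, 460/530 nm em); CellTiter-Glo viability measured in same wells.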
# [11] = qHTS for Hypoxia signaling pathway (HIF-1) agonists against the NCATS CANVASS Library (AID 1347375)
# How it was run: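 ME-180 HRE-bla reporter cells; 2,000/well, 0.5% dialyzed FBS; cpd added after 5 h, 17 h 37C/5% CO2; CCF4-AM 2 h RT; FRET 460/530 nm; CellTiter-Glo viability same wells, 30 min.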
# [12] = DH5-alpha competent E. coli microbial cell viability qHTS against the NCATS CANVASS Library (AID 1347377); conditions: outcome: dose series up to 46.1 µM unless noted
# How it was run: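 qHTS, 11-pt; E. coli DH5-alpha, 0.2 OD; o/n 37C/5% CO2; BacTiter-Glo, 20 min RT; luminescence.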
# [13] = qHTS for H2AX Agonists against the NCATS CANVASS Library (AID 1347378)
# How it was run: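 TR-FRET readout (ex 320 nm, em 665/620 nm ratio) of phospho-H2AX (S139) in CHO-K1 lysates. Cells treated 3 hr at 37C with compound titration, 0.76% DMSO; lysis 30 min, antibody detection 24 hr at RT.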
# [14] = qHTS for Inflammasome Signaling Inhibitors: IL-1-beta AlphaLISA screen against the NCATS CANVASS Library (AID 1347379);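 also: human THP-1 cells primed with LPS then triggered with ATP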
# How it was run: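 THP-1 cells pretreated 1 hr with compound (up to 57.5 uM final), then stimulated with LPS (250 ng/mL final) and ATP (1.25 mM final). Secreted IL-1B measured by AlphaLISA after 16 hr; glyburide as positive control.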
# [15] = qHTS for Activators of p53 Stress Response Pathway screened against the NCATS CANVASS Library (AID 1347388)
# How it was run: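 Beta-lactamase reporter driven by p53 response elements in HCT-116 cells, read as the 460 nm/530 nm emission ratio after CCF4 loading, following 16 h of exposure to an 11-point series. Cell viability was measured in the same wells by CellTiter-Glo luminescence.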
# [16] = Vero-766 cells viability qHTS against the NCATS CANVASS Library: Counterscreen for Zika virus inhibition assay (AID 1347394); also: nearly all actives have a fitted effect of over 60% in size; also: potency is read from the fitted curve at half-maximal effect
# How it was run: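 CellTiter-Glo luminescence, lower signal indicating cytotoxicity. Vero 766 cells without Zika virus, 1000 cells/well, plated overnight, then treated 72 h at 37C across an 11-point series.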
# [17] = Viability qHTS for inhibitors of the SERCaMP assay screened against the NCATS CANVASS Library (AID 1347400); also: nearly all actives have a fitted effect of over 70% in size; also: potency is read from the fitted curve at half-maximal effect
# How it was run: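 SH-SY5Y SERCaMP MJH297 cells, 1000/well; 4 h settle, 37C/5% CO2; pin-transferred cpds; 48 h; CellTiter-Glo lum. Pos ctrl bortezomib 0.0001 - 4.6 uM.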
# [18] = qHTS assay for small molecule disruptors of mitochondrial membrane potential screened against the NCATS CANVASS Library (AID 1347389)
# How it was run: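 HepG2, 2,000 cells/well, attached overnight; compound 1 hr, 37C, 5% CO2; Mito-MPS dye 30 min, 37C; fluorescence 535 nm (monomer) and 590 nm (aggregate); decreased 590/535 ratio = depolarization.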
# [19] = qHTS for inhibitors of Rabies Virus screened against the NCATS CANVASS Library (AID 1347402; calls by dose curve; also: series mostly up to about 46 µM)
# [20] = qHTS to identify inhibitors of the type 1 interferon - major histocompatibility complex class I in skeletal muscle: primary screen against the NCATS Mechanism Interrogation Plate v5.0 (MIPE) Libary (AID 1347411); also: nearly all actives have a fitted effect of over 65% in size; also: potency is read from the fitted curve at half-maximal effect
# How it was run: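 Luminescence from HiBiT-tagged endogenous HLA-B*08:01 served as the MHC class I read-out. CRISPR-engineered C25cl48 human myoblasts received 4.0 ng/ml IFN-beta plus compound for 24 hrs, with an 11-point, 1:3 series topping at 46 uM final.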
# Sequence of Nuclear receptor subfamily 1 group I member 3 (Homo sapiens) (Q14994 whole entry, looked up): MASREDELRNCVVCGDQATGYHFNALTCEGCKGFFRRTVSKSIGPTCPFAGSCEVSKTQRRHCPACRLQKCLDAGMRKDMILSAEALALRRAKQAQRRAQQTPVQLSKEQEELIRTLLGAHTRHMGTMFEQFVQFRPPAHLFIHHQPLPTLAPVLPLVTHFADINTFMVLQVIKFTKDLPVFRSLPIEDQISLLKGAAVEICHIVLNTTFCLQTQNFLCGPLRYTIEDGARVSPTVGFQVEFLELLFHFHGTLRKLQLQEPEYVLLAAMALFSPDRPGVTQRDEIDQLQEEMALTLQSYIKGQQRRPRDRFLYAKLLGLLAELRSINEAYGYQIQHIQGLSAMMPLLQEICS
smiles,measurement,setting,value
C[C@]12CCC3[C@@H](CC[C@@H]4C[C@@H](O)CC[C@]34CO)[C@@]1(O)CC[C@@H]2C1=CC(=O)OC1 (stereo not given in full),Potency,[1],2980 nM (active)
same,Potency,[2],841 nM (active)
same,Potency,[3],2960 nM (active)
same,Potency,[4],1870 nM (active)
same,outcome,[5],inactive
same,Potency,[6],inactive
same,Potency,[7],1480 nM (active)
same,Potency,[8],1320 nM (active)
same,Potency,[9],4170 nM (active)
same,Potency,[10],941 nM (active)
same,outcome,[11],inactive
same,outcome,[12],inactive
same,Potency,[13],inactive
same,Potency,[14],1930 nM (active)
same,Potency,[15],inactive
same,Potency,[16],11700 nM (active)
same,Potency,[17],1910 nM (active)
CCCCC1CC[C@H]2CCCC(CCC)N12 (stereo not given in full),Potency,[1],inactive
same,Potency,[2],inactive
same,Potency,[4],inactive
same,outcome,[5],inactive
same,Potency,[6],inactive
same,Potency,[7],inactive
same,Potency,[8],inactive
same,Potency,[9],inactive
same,Potency,[10],inactive
same,outcome,[11],inactive
same,outcome,[12],inactive
same,Potency,[13],inactive
same,Potency,[14],inactive
same,Potency,[15],inactive
same,Potency,[18],inactive
same,Potency,[16],inactive
same,Potency,[17],inactive
same,outcome,[19],inactive
C/C=C(\C)C(=O)N[C@@H](c1ccccc1)[C@@H](O)C(=O)O[C@H]1C[C@@]2(O)[C@@H](OC(=O)c3ccccc3)[C@@H]3[C@]4(OC(C)=O)CO[C@@H]4C[C@H](O)[C@@]3(C)C(=O)[C@H](OC(C)=O)C(=C1C)C2(C)C,Potency,[20],inactive
N#CC(O[C@@H]1O[C@H](CO[C@@H]2O[C@H](CO)[C@@H](O)[C@H](O)[C@H]2O)[C@@H](O)[C@H](O)[C@H]1O)c1ccccc1 (stereo not given in full),Potency,[20],inactive
COC(=O)[C@]12CCC(C)(C)C[C@H]1[C@H]1C(=O)C=C3[C@@]4(C)C=C(C#N)C(=O)C(C)(C)[C@@H]4CC[C@@]3(C)[C@]1(C)CC2,Potency,[20],1170 nM (active)
C[C@@H](C1CC[C@@]2(O)C3=CC(=O)[C@@H]4C[C@@H](O)[C@@H](O)C[C@]4(C)[C@H]3CC[C@]12C)[C@H](O)CCC(C)(C)O (stereo not given in full),Potency,[20],inactive
C[C@@H]1O[C@H](c2c(O)cc(O)c3c(=O)cc(-c4ccc(O)cc4)oc23)[C@H](O)[C@H](O)[C@H]1O,outcome,[19],inactive
COC(=O)[C@@]12OC[C@]34[C@H]([C@@H](O)[C@@H]1O)[C@@]1(C)CC(=O)C(O)=C(C)[C@@H]1C[C@H]3OC(=O)[C@H](OC(=O)/C=C(\C)C(C)C)[C@@H]24,Potency,[20],65.8 nM (active)
Cn1c(COP(=O)(NCCBr)NCCBr)cnc1[N+](=O)[O-],Potency,[20],inactive
COC12C(COC(N)=O)C3=C(C(=O)C(C)=C(N)C3=O)N1CC1C2N1C (stereo not given),Potency,[20],inactive
C[C@]12COC(=O)C[C@@H]1CC[C@@H]1[C@@H]2CC[C@@]2(C)[C@H]1CC[C@]2(C)O,Potency,[20],inactive
COc1cc(C)[nH]c(=O)c1CNC(=O)c1c(C)n([C@H](C)C2CCN(CC(F)(F)F)CC2)c2ccccc12,Potency,[20],inactive
Cn1c(/C=C/CO)c(CO)c2c1C(=O)C=C(N1CC1)C2=O,Potency,[20],inactive
CC(=O)O[C@@]12CO[C@@H]1C[C@H](O)[C@@]1(C)C(=O)[C@H](O)C3=C(C)[C@@H](O)C[C@@](O)([C@@H](OC(=O)c4ccccc4)[C@H]21)C3(C)C,Potency,[20],inactive
COC[C@H]1OC(=O)c2coc3c2[C@@]1(C)C1=C(C3=O)[C@@H]2CC[C@H](O)[C@@]2(C)C[C@H]1OC(C)=O,Potency,[20],inactive
O=C(O)CC1OCc2c(O)cccc21 (stereo not given),outcome,[19],inactive
CC(C)(NC(=O)O[C@@H]1CN2CCC1CC2)c1csc(-c2ccc(F)cc2)n1,Potency,[20],inactive
O=C(O)CNC(=O)C1C(=O)N(C2CCCCC2)C(=O)N(C2CCCCC2)C1=O,Potency,[20],inactive
C=C1C(=O)C[C@H]2C[C@@H]1[C@]2(C)CCC=C(C)C,outcome,[19],inactive
CO/C1=C/C(C)=C\[C@@H](C)[C@@H](O)[C@@H](C)C/C(C)=C\C=C/[C@H](OC)[C@@H]([C@@H](C)[C@@H](O)[C@H](C)[C@@]2(O)C[C@@H](O)[C@H](C)[C@@H](C(C)C)O2)OC1=O,Potency,[20],inactive
Cc1[nH]ncc1-c1cc2nc([C@@H]3CC4CCN3CC4)[nH]c(=O)c2s1,Potency,[20],7390 nM (active)
C[C@@]12OC(=O)[C@]1([C@@H](O)[C@@H]1C=CCCC1)NC(=O)[C@@H]2CCCl,Potency,[20],29.4 nM (active)
C=C[C@H]1CN2CCC1C[C@@H]2[C@@H](O)c1ccnc2ccccc12 (stereo not given in full),Potency,[20],inactive
CCCCCCC(C)(C)c1cc(O)c2c(c1)OC(C)(C)C1CC=C(CO)C[C@H]21 (stereo not given in full),Potency,[20],13100 nM (active)
CC(C)(O)/C=C\C(=O)[C@](C)(O)[C@H]1[C@H](O)C[C@]2(C)[C@@H]3CC=C4[C@@H](C=C(O)C(=O)C4(C)C)[C@]3(C)C(=O)C[C@@]12C,Potency,[20],3300 nM (active)
CC(O)/C=C/C1(O)C(C)(C)CC(O)CC1(C)O (stereo not given),outcome,[19],inactive
C=C(C)[C@@H]1CCC(C)=C[C@H]1c1c(O)cc(CCCCC)cc1O,Potency,[20],33000 nM (active)
CC(=O)OC[C@H]1O[C@@H]([S-])[C@H](OC(C)=O)[C@@H](OC(C)=O)[C@@H]1OC(C)=O.CC[PH+](CC)CC.[Au],Potency,[20],1170 nM (active)
O=C(CBr)N1CC([N+](=O)[O-])([N+](=O)[O-])C1,Potency,[20],inactive
CN1C(=O)[C@@H](NC(=O)[C@H](CCC(F)(F)F)[C@H](CCC(F)(F)F)C(N)=O)N=C(c2ccccc2)c2ccccc21,Potency,[20],inactive
CC(=O)O[C@H]1CC[C@@]2(C)C(CC[C@]3(C)C2CC=C2C4CC(C)(C)CC[C@]4(C)CC[C@]23C)C1(C)C (stereo not given in full),outcome,[19],inactive
CC(N[C@H]1C[C@@H]1c1ccccc1)c1ccc2c(c1)OCCO2 (stereo not given in full),Potency,[20],inactive
